FGF22 binding: binders of human FGF22 protein, primary screen, FGF22 synaptogenesis inhibitor project, biophysical, thermal shift, single point. Fibroblast growth factor 22 (Homo sapiens), Q9HCT0. recombinant FGF22 thermal shift, SYPRO orange fluorescence; percent of sucrose octasulfate shift, DMSO zero. activity (Tm shift, normalised), % at 9.99 µM. actives 1.5% (n = 340,000);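 active = mean Tm shift, scaled 0 neutral to 100 positive control, at about 1.3% or above, every replicate too, limit read from the data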
Target sequence (Q9HCT0 whole entry, looked up): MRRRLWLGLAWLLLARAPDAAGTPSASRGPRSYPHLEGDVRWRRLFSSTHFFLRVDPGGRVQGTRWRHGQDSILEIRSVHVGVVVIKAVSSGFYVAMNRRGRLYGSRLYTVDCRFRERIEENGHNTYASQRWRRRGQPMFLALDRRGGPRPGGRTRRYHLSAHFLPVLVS
Vif inh: HIV Vif self-association inhibitors, primary screen, imaging, HEK293T, single point. HEK293T cells, Vif self-association by quenched fluorescence, 24 h. actives 0.35% (n = 340,000). inhibition, % at 7.49 µM; in the data active = inhibition above about 50%, passing the limit was not always enough
F508del corr: F508del CFTR correction, initial screen, CFBE line, single point; actives 0.36% (n = 350,000); CFBE cells, YFP halide quenching; stimulated with forskolin plus potentiator P3; % fluorescence drop versus neutral controls; activity (quench increase), % at 7.58 µM;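 active = mean added fluorescence quench of at least 8% versus neutral control, with both replicates also reaching 8%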;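 note: cells transiently co-express mutant CFTR-F508del with the halide-sensitive YFP; corrector assay measuring rescue of mutant channel to the surface after 24 h compound exposure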
Starred values were filed as active, the others as inactive; i = inactive; . = no result shown. Sampled rows, rich in hits. Any-hit rate of the full collection: about 1.7%.

SMILES | FGF22 binding | Vif inh | F508del corr
C[C@@H]1CN([C@@H](C)CO)C(=O)c2cc(NC(=O)CCC(F)(F)F)ccc2O[C@@H](C)CCCCO[C@H]1CN(C)C(=O)C1CCCCC1 | -0.2 | . | -1.0
CO[C@H]1CN(C)C(=O)c2ccc(NC(=O)C3CC3)cc2OC[C@@H](C)N(Cc2cncnc2)C[C@H]1C | . | . | 1.9
COc1ccc(S(=O)(=O)N2CCC3(CC2)CN(C(=O)CN(C)C)[C@@H](CO)c2c3c3ccc(OC)cc3n2C)cc1 | -0.2 | . | 1.4
COc1ccc(CC(=O)OCC(=O)Nc2ccc3c(c2)OCO3)cc1 | 42.9* | -2.3 | -0.2
O=S(=O)(/N=C(/Nc1nc2ccccc2s1)c1ccccc1)c1ccc(F)cc1 | . | -6.4 | -1.3
C[C@H](CO)N1C[C@H](C)[C@@H](CN(C)S(=O)(=O)c2ccc(Cl)cc2)Oc2ccc(NC(=O)Nc3ccc4c(c3)OCO4)cc2CC1=O | -0.3 | . | 0.4
CCC(=O)NC[C@@H]1[C@H](c2ccccc2)[C@H](CO)N1C(=O)C1CC1 | -0.4 | . | 4.4
O=C(O)c1ccc([N+](=O)[O-])c2c1C(=O)c1ccccc1C2=O | -0.2 | 5.6 | -1.1
O=C(NCC[C@H]1CC[C@H](NS(=O)(=O)c2cccc(F)c2)[C@H](CO)O1)C1CC1 | 0.0 | . | -0.5
O=c1ccc2c(-c3ccccc3)c3ccc(O)cc3oc-2c1 | -0.1 | i | 57.8*
CCS(=O)(=O)Nc1ccc2c(c1)C(=O)N(C)[C@@H]1CC[C@@H](CC(=O)NCc3ccccc3F)O[C@H]1CO2 | 0.3 | . | .
O=C(CN1CCN(S(=O)(=O)c2ccc(Cl)c(Cl)c2)CC1)N1CCCCC1 | -0.3 | -1.0 | 2.3
Oc1cccc(Nc2nc(O)c(/C=C3\C=Nc4ccccc43)s2)c1 | 0.4 | 56.8* | -0.2
Cc1nnc(SC(C)C(=O)Nc2sc3c(c2C#N)CCCC3)[nH]c1=O (stereo not drawn) | -0.2 | 53.0* | -0.1
CCN(CC)c1nc2c(c(=O)[nH]c(=O)n2C)n1Cc1ccccc1 | 0.1 | 10.3 | 3.2
O=C(O)[C@@H]1[C@@H](CO)[C@@H]2Cn3c(ccc(/C=C/c4ccccc4)c3=O)[C@@H]2N1C(=O)c1cnccn1 | -0.1 | . | .
Fc1cc(Br)ccc1NC(=S)NCCc1ccccc1 | 1.8* | 0.1 | 1.8
C[C@@H]1CN([C@@H](C)CO)C(=O)c2cccc(NC(=O)C3CCOCC3)c2O[C@@H]1CN(C)Cc1ccc2c(c1)OCO2 | 0.1 | . | 3.3
COc1ccc(NC(=O)N(C)C[C@H]2Oc3c(cccc3N(C)C)C(=O)N([C@H](C)CO)C[C@H]2C)cc1 | . | . | 8.1*
CCc1c(C)nc2ncnn2c1Nc1ccc(C)cc1 | 0.1 | -4.8 | 1.6
O=C(NCc1cccc(Cl)c1)C1Cc2c(-c3cccc(F)c3)ccnc2O1 (stereo not drawn) | -0.1 | -3.9 | -2.2
O=C(c1ccc(Br)cc1)c1cc([N+](=O)[O-])ccc1N1CCCCC1 | . | 62.8* | .
C[C@@H]1CN([C@@H](C)CO)S(=O)(=O)c2ccc(C#Cc3ccccc3F)cc2O[C@@H]1CN(C)CC1CC1 | -0.2 | . | -0.1
CCOC(=O)c1oc2ccc(S(=O)(=O)n3nc(-c4ccccc4)cc3N)cc2c1C | 0.1 | -19.0 | 8.2*
O=C(C[C@H]1CC[C@@H]2[C@H](COC[C@@H](O)CN2C(=O)Nc2ccccc2)O1)NCc1ccncn1 | -0.1 | . | -2.9
SMILES | FGF22 binding | Vif inh | F508del corr
CO[C@@H]1CN(C)C(=O)c2cc(NS(C)(=O)=O)ccc2OC[C@@H](C)N(C(=O)C2CCCC2)C[C@@H]1C | 0.0 | . | -1.2
Cc1cc(=O)c2ccccc2n1Cc1ccccc1 | 44.2* | -21.2 | 0.8
N#C/C(=C\C=C\c1ccccc1)C(=O)Nc1ccccc1 | 44.2* | 10.6 | -2.5
C[C@@H]1CC[C@H](Cc2ccc(-n3cccc3)cc2)N1C(=O)OC(C)(C)C | -0.3 | -3.3 | -2.8
COc1ccc(CN(C)C[C@H]2Oc3ccc(NC(=O)Cc4ccccc4)cc3C(=O)N([C@@H](C)CO)C[C@@H]2C)cc1 | . | . | -0.3
CC1(C)CC(Cc2ccc(Cl)nc2)N(C(=O)OC(C)(C)C)C1 (stereo not drawn) | 43.5* | -3.3 | -0.1
Cn1cnc(S(=O)(=O)N[C@@H]2CC[C@@H](CC(=O)Nc3ccccc3)O[C@@H]2CO)c1 | -0.2 | . | -0.4
C[C@@H]1CN([C@H](C)CO)C(=O)c2cc(C#CC3(O)CCCC3)cnc2O[C@H]1CN(C)C(=O)Cc1cccnc1 | -0.2 | . | -0.3
O=C(Nc1nc(=O)[nH]s1)c1ccccc1 | 0.7 | -0.8 | -0.8
